About 83,000 compounds went through this panel and 20% of them were active in at least one assay; those are over-represented in the sample as a whole.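 Assay: single dose, 48 h. Readout: percent growth (0 = no net growth; negative = cell death). Active: <10.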 Values without a mark were called inactive. Calls of active or inactive are those of the source.

In the test the test system is HL-60(TB) leukemia. In words: NCI-60 one-dose screen, 48 h (100 = growth as untreated, 0 = no growth, -100 = all killed). The conditions noted are these: 10 µM unless noted.

Turning to `CN1CCN(Cc2ccc(NC(=O)c3cncc(C#Cc4cnc5ccc(OC6CCOCC6)nn45)c3)cc2C(F)(F)F)CC1`, the growth is -43.8% (active).

Take `CCOc1cccc(-c2nc3sccn3c2-c2ccnc(S(C)(=O)=O)n2)c1`: the growth was 36.9%.

Turning to `O=C(Nc1nc2ccc([N+](=O)[O-])cc2s1)Nc1ccccc1Br`, the growth was 37.1%.

Consider `Cc1cc(Cl)cc(NS(=O)(=O)c2ccc(-c3cnc(C4CC4)o3)cc2)c1`, for which the growth is -4.23% (active).

Consider `C=CCn1c(SCC(=O)Nc2ccc(C(=O)/C=C/c3ccc(C)cc3)cc2)nnc1-c1c[nH]c2ccccc12`, for which the growth was 98.4%.

Consider `CN1CCN(c2ccc(NC(=O)Nc3ccc4c(ccn4-c4cccc(C(N)=O)n4)c3)cc2C(F)(F)F)CC1`, for which the growth was 66.1%.

On to `Cc1ccc(/C=C/CC(=O)Nc2ccc(C(=O)Nc3ccc(F)cc3N)cc2)cn1`, for which the growth was 8.39% (active).

Consider `Nc1nc(-c2cccc([N+](=O)[O-])c2)c(N=Nc2cccc([N+](=O)[O-])c2)s1`, for which the growth was 118%.

Consider `CCN1CCN(/C(=N\c2sc(-c3ccccc3)nc2-c2ccccc2)c2ccccc2)CC1`, for which the growth was 50.9%.

Consider `CCCCCCNC(=O)Oc1ccc(/C(=C(\C)c2ccc(OC)cc2)c2ccc(OCCN(C)C)cc2)cc1`, for which the growth was 56.3%.

`O=C(CSc1nnc(-c2ccc(Cl)cc2)n1-c1ccccc1)Nc1ccccc1Cl`: the growth is 91.8%.

With `C[C@H](CCC(=O)NCc1ccc(C(=O)Nc2ccccc2N)cc1)[C@H]1CC[C@H]2[C@@H]3[C@@H](O)C[C@@H]4C[C@H](O)CC[C@]4(C)[C@H]3CC[C@]12C`, the growth was 0.73% (active).

On to `CNC(=O)c1cc(Oc2ccc3nc(NC(=O)c4ccc(CN5CCN(C)CC5)c(C(F)(F)F)c4)sc3c2)ccn1`, for which the growth was 11.3%.

Take `Cn1cc(-c2nc(N)nnc2-c2c[nH]c3ccc(Br)cc23)c2cc(F)ccc21`: the growth is 75.3%.

In the case of `CC(C)c1nn(-c2ccccc2)c(N2CCCCC2)c1/C=N/NC(N)=S`, the growth is 98.4%.

Take `O=[N+]([O-])c1cc(/C=N/Nc2nc(N/N=C/c3ccc(Cl)c([N+](=O)[O-])c3)nc(N3CCCCC3)n2)ccc1Cl`: the growth is 41.9%.

In the case of `CCOC(=O)C1=NNC(c2ccc(Cl)cc2)C1C(=O)N1C(=S)NC(=O)C1CC(C)C` (stereo unspecified), the growth was 106%.

Turning to `O=C(NCCn1ccnc1)c1ccc(-c2nc3ccc4[nH]ncc4c3c3c2CCCC3)cc1`, the growth is 76.9%.

On to `NC(=O)c1c(NC(=O)c2ccccc2C(F)(F)F)sc2c1CCC(=O)C2`, for which the growth is 1.97% (active).

As for `CS(=O)(=O)c1ccc(-c2nn(-c3ccccc3)cc2/C=N/NC(=O)c2ccncc2)cc1`, the growth is 81.1%.

With `COc1cc2nc(-c3ccc(C)cc3)cc(OCCCNCC3CCCO3)c2cc1OC` (stereo unspecified), the growth is 48.6%.

Turning to `COc1cc2oc(-c3cccc(NC(=O)c4cccc([N+](=O)[O-])c4)c3)cc(=O)c2c(OC)c1OC`, the growth was 68.9%.

Turning to `COc1cccc2c1CN(C(=O)c1ccc(O)c(C(=O)N3Cc4ccc(OCCC[P+](c5ccccc5)(c5ccccc5)c5ccccc5)cc4C3)c1)C2`, the growth is 41.3%.

With `COc1ccc(-n2c(/C=C3\C(=O)Nc4ccccc43)ccc2CO)cc1`, the growth is 92.7%.

Take `COc1cc(/C=C/C(=O)c2ccccc2)ccc1Oc1nc(NCCO)nc(N2CCOCC2)n1`: the growth was 81.6%.

As for `O=C(O)c1ccc(-n2cc(CNc3cc(F)c(F)c(F)c3)c(-c3ccc(F)cc3)n2)cc1`, the growth was 103%.

For the molecule `CC1=NC2=NN3C(=NN2C(c2ccccc2)=C1)N=NC(c1ccc(Br)cc1)=C3c1ccc(Br)cc1`, the growth is 115%.

With `Clc1ccc2oc3c(OCCCn4ccnc4)c4ccccc4nc3c2c1`, the growth was 73.1%.

`C#CCOc1ccc(/C=N\Nc2nc(-c3ccc(C)cc3)cs2)cc1OC`: the growth is 69.5%.

Regarding `CCOC(=O)c1c(Nc2ccccc2)nn2c(-c3ccc(Br)cc3)ccnc12`, the growth was 90.6%.

For `Cc1ccc(NC(=O)N[C@@H](Cc2cc(F)cc(F)c2)C(=O)NC2C(=O)N3C[C@H](O)C[C@H]3C(=O)N3CCCC[C@H]3C(=O)N[C@@H](CO)C(=O)N3C[C@H](C)C[C@H]3C(=O)O[C@H]2C)c(F)c1` (stereo partly specified), the growth is 16.2%.

For `COc1cccc(O)c1/C=C(/C)c1ccc2c(OC)cccc2[o+]1`, the growth was 120%.

For the molecule `CCOc1ccc(NC2=C(Cl)C(=O)c3nc(C)ccc3C2=O)cc1`, the growth is -46.4% (active).

As to `CC1OC(O[C@@H]2[C@H](O)C(CO)OC(O[C@H]3COC(O[C@H]4CC[C@]5(C)[C@H]6CC[C@]78OC[C@@]9(CCC(C)(C)C[C@H]97)[C@H](O)C[C@@]8(C)[C@]6(C)CC[C@H]5C4(C)C)[C@@H](OC4OC(CO)[C@@H](O)[C@@H](O)[C@@H]4O)[C@@H]3O)[C@H]2OC2OC[C@@H](O)[C@@H](O)[C@@H]2O)[C@@H](O)[C@@H](O)[C@H]1O` (stereo partly specified), the growth was -61.4% (active).

On to `CNC1CCc2c(sc(NC(=O)c3ccc(C(C)(C)C)cc3)c2C(N)=O)C1` (stereo unspecified), for which the growth was -69.3% (active).

With `Cn1c(SCC(=O)c2ccco2)nc2ccccc2c1=O`, the growth is 98.3%.

The values above are taken from PubChem BioAssay (NCI).
